# Experimental data: paper PMC7862700, “An all-to-all approach to the identification of sequence-specific readers for epigenetic DNA modifications on cytosine”
# Assays:
# Assay in all cases: DAPPL (digital affinity profiling via proximity ligation, sequencing); 10 mM Tris-HCl pH 7.5, 50 mM NaCl, 1 mM DTT, 4% glycerol, room temperature, 30 min; GST-TFs on glutathione beads, 16-mer random dsDNA library, 0.1% formaldehyde crosslink after washing; high values mean tight binding
# Settings in all cases: protein: recombinant; tags: N-terminal GST; dsDNA, one strand shown
# [1] = target: T1, ERF (Homo sapiens, UniProt P50548 1-548)
# T1 sequence: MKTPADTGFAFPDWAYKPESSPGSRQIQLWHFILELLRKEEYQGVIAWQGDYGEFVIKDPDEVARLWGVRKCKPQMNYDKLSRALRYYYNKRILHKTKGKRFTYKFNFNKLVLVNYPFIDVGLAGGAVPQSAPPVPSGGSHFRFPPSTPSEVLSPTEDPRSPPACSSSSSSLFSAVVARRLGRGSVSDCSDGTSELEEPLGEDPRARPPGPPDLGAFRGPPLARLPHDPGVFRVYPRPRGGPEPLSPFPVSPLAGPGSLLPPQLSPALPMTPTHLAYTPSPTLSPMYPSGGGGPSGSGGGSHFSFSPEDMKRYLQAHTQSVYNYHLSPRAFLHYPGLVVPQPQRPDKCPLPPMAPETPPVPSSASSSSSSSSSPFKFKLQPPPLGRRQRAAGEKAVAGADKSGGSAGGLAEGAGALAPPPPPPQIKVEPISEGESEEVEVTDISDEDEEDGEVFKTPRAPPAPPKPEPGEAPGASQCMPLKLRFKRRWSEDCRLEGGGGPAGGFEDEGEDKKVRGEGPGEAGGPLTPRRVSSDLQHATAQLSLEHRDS
# Outline: (§1)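 After expression in yeast as GST fusions, human transcription factors were bound to glutathione beads, DNA-barcoded and mixed with a tag-only sample. The pools were incubated with 200 nmole of a 16-mer random double-stranded DNA library in Tris/NaCl/DTT/glycerol buffer (30 min, room temperature), washed and crosslinked with 0.1% formaldehyde. Proximity ligation with BsaI/T4 ligase ran for 1 h at 37 °C, before PCR amplification and sequencing on an Illumina NextSeq500. Binding signal is a hexamer's read frequency for a factor divided by its frequency for the tag-only sample.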
# [2] = target: T2, ETV3L (Homo sapiens, UniProt Q6ZN32 1-361)
# T2 sequence: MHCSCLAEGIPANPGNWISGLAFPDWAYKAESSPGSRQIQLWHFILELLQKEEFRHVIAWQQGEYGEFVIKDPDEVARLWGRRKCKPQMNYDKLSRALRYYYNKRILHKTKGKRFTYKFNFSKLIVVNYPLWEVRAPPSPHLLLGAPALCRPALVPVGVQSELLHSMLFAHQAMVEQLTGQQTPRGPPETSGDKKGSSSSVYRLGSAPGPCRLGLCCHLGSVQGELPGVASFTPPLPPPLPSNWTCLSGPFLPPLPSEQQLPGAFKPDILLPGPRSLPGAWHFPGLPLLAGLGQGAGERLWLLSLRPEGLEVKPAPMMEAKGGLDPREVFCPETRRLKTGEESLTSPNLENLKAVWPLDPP
# Outline: as §1
# [3] = target: T3, SPDEF (Homo sapiens, UniProt O95238 1-335)
# T3 sequence: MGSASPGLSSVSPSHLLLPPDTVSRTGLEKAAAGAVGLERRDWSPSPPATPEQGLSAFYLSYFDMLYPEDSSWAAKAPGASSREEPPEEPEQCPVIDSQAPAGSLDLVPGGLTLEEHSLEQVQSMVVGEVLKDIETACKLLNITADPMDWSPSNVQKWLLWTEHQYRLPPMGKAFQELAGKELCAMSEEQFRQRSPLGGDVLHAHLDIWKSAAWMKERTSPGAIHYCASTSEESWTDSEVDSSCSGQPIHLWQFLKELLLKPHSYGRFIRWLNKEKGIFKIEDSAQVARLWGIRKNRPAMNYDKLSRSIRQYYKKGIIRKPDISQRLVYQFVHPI
# Outline: as §1
# [4] = target: T4, ELF5 (Homo sapiens, UniProt Q9UKW6-2 1-255)
# T4 sequence: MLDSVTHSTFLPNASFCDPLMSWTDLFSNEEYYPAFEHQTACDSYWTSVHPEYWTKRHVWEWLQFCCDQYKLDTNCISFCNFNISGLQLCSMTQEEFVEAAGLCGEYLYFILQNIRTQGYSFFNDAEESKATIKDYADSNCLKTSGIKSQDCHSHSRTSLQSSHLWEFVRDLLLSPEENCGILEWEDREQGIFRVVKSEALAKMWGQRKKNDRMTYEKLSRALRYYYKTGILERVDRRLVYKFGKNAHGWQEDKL
# Outline: as §1
# [5] = target: ETV6 (Homo sapiens, UniProt P41212 1-452)
# Outline: as §1
# [6] = target: T5, ETV7 (Homo sapiens, UniProt Q9Y603 1-341)
# T5 sequence: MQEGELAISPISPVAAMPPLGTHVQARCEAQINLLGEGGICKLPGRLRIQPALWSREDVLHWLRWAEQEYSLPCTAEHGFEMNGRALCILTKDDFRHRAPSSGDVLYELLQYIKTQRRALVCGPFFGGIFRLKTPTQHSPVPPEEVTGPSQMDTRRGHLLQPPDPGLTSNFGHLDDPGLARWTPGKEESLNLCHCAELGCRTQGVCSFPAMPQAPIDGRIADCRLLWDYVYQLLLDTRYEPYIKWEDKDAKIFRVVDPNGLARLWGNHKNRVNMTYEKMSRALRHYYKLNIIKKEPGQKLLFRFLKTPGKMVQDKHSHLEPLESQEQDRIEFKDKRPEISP
# Outline: as §1
# [7] = target: T6, ETV3 (Homo sapiens, UniProt P41162-2 1-143)
# T6 sequence: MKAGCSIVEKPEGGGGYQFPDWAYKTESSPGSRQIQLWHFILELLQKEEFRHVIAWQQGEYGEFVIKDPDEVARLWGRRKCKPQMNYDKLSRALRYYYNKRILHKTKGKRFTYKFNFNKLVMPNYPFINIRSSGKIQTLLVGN
# Outline: as §1
# [8] = target: T7, ETS2 (Homo sapiens, UniProt P15036 1-469)
# T7 sequence: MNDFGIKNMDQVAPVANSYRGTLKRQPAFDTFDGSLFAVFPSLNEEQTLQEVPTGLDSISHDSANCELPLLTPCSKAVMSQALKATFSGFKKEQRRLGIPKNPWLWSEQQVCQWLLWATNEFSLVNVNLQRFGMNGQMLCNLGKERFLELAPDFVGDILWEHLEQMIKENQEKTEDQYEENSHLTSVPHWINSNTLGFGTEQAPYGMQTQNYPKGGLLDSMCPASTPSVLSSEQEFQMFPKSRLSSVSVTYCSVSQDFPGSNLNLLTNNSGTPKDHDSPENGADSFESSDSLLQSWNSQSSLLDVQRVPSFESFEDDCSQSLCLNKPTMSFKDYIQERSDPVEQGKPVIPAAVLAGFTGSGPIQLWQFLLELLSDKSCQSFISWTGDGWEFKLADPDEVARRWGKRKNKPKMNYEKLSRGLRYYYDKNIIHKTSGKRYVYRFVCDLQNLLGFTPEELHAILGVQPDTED
# Outline: as §1
# ETV6, sequence (P41212 whole entry): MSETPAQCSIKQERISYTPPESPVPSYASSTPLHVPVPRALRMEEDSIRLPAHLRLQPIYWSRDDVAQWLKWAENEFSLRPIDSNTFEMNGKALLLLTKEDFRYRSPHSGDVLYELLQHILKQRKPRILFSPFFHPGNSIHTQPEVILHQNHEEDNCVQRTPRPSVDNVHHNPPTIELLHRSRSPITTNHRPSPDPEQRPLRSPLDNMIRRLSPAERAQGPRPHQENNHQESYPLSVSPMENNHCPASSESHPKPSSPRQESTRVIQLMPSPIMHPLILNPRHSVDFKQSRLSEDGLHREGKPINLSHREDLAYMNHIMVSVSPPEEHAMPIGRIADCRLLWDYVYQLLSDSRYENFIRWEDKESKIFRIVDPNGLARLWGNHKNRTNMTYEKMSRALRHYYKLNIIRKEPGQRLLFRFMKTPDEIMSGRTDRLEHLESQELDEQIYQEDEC
Sequence,binding signal [1],binding signal [2],binding signal [3],binding signal [4],binding signal [5],binding signal [6],binding signal [7],binding signal [8]
CTACAG,"1.01 fold enrichment (6-mer frequency, TF over GST control)","1.13 fold enrichment (6-mer frequency, TF over GST control)","1.09 fold enrichment (6-mer frequency, TF over GST control)","1.08 fold enrichment (6-mer frequency, TF over GST control)","1.03 fold enrichment (6-mer frequency, TF over GST control)",,,
TCCCAG,"1.05 fold enrichment (6-mer frequency, TF over GST control)","1.08 fold enrichment (6-mer frequency, TF over GST control)","1.07 fold enrichment (6-mer frequency, TF over GST control)","1.12 fold enrichment (6-mer frequency, TF over GST control)",,"1.16 fold enrichment (6-mer frequency, TF over GST control)","1.07 fold enrichment (6-mer frequency, TF over GST control)",
GTATGG,"1.25 fold enrichment (6-mer frequency, TF over GST control)","1.03 fold enrichment (6-mer frequency, TF over GST control)",,"1.03 fold enrichment (6-mer frequency, TF over GST control)","1.01 fold enrichment (6-mer frequency, TF over GST control)","1.02 fold enrichment (6-mer frequency, TF over GST control)",,"1.01 fold enrichment (6-mer frequency, TF over GST control)"
CGATCA,"1.09 fold enrichment (6-mer frequency, TF over GST control)","1.1 fold enrichment (6-mer frequency, TF over GST control)",,,"1.05 fold enrichment (6-mer frequency, TF over GST control)","1.08 fold enrichment (6-mer frequency, TF over GST control)","1.1 fold enrichment (6-mer frequency, TF over GST control)","1.19 fold enrichment (6-mer frequency, TF over GST control)"
GTCCAC,"1.07 fold enrichment (6-mer frequency, TF over GST control)","1.12 fold enrichment (6-mer frequency, TF over GST control)",,,"1.03 fold enrichment (6-mer frequency, TF over GST control)","1.01 fold enrichment (6-mer frequency, TF over GST control)",,"1.05 fold enrichment (6-mer frequency, TF over GST control)"
ATCGCA,"1.06 fold enrichment (6-mer frequency, TF over GST control)","1 fold enrichment (6-mer frequency, TF over GST control)",,,,"1.03 fold enrichment (6-mer frequency, TF over GST control)","1.03 fold enrichment (6-mer frequency, TF over GST control)","1.02 fold enrichment (6-mer frequency, TF over GST control)"
GCACTG,"1.04 fold enrichment (6-mer frequency, TF over GST control)","1.07 fold enrichment (6-mer frequency, TF over GST control)",,,"1.09 fold enrichment (6-mer frequency, TF over GST control)","1.11 fold enrichment (6-mer frequency, TF over GST control)","1.12 fold enrichment (6-mer frequency, TF over GST control)","1.07 fold enrichment (6-mer frequency, TF over GST control)"
TAGGTC,"1.01 fold enrichment (6-mer frequency, TF over GST control)","1.02 fold enrichment (6-mer frequency, TF over GST control)","1.05 fold enrichment (6-mer frequency, TF over GST control)","1.02 fold enrichment (6-mer frequency, TF over GST control)",,"1.11 fold enrichment (6-mer frequency, TF over GST control)","1.04 fold enrichment (6-mer frequency, TF over GST control)",
AGCCCC,"1.03 fold enrichment (6-mer frequency, TF over GST control)","1.07 fold enrichment (6-mer frequency, TF over GST control)",,"1.01 fold enrichment (6-mer frequency, TF over GST control)","1.12 fold enrichment (6-mer frequency, TF over GST control)",,"1.11 fold enrichment (6-mer frequency, TF over GST control)","1.09 fold enrichment (6-mer frequency, TF over GST control)"
ATCATT,"1.13 fold enrichment (6-mer frequency, TF over GST control)","1.07 fold enrichment (6-mer frequency, TF over GST control)",,,"1.06 fold enrichment (6-mer frequency, TF over GST control)","1.01 fold enrichment (6-mer frequency, TF over GST control)",,"1.01 fold enrichment (6-mer frequency, TF over GST control)"
CCGAAG,"1.16 fold enrichment (6-mer frequency, TF over GST control)","1.02 fold enrichment (6-mer frequency, TF over GST control)",,,,,"1.02 fold enrichment (6-mer frequency, TF over GST control)","1.08 fold enrichment (6-mer frequency, TF over GST control)"
TGCGCG,"1.24 fold enrichment (6-mer frequency, TF over GST control)","1.02 fold enrichment (6-mer frequency, TF over GST control)",,"1.01 fold enrichment (6-mer frequency, TF over GST control)","1.14 fold enrichment (6-mer frequency, TF over GST control)","1.23 fold enrichment (6-mer frequency, TF over GST control)","1.03 fold enrichment (6-mer frequency, TF over GST control)",
TATCAA,"1.08 fold enrichment (6-mer frequency, TF over GST control)","1.06 fold enrichment (6-mer frequency, TF over GST control)",,,,"1.09 fold enrichment (6-mer frequency, TF over GST control)","1.04 fold enrichment (6-mer frequency, TF over GST control)","1.05 fold enrichment (6-mer frequency, TF over GST control)"
